Data on twelve molecules can be found in PubChem BioAssay.

The target of assay [1] is ATP-dependent translocase ABCB1 (Homo sapiens) (UniProt P08183). The assay is described as follows: P-glycoprotein substrate transport blockade – cell-based (AID 377). Particulars: MDR1-expressing cells, fluorescent substrate accumulation slope; stronger effect = higher value; concentration not given here.
Assay [2] can be described thus: blockers of polyQ-driven CASP3 activation – cell-based (AID 1583). Particulars: polyglutamine-induced caspase-3 activation, cell assay; stronger effect = higher value;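 tested at 10 µM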.
Assay [3] in a line: yeast 75Q aggregation reduction – 75Q-TubU reporter (AID 1593). Particulars: Yeast 75Q polyglutamine aggregation reporter.
A short description of assay [4]: restoration of touch response, mutant HTT neurons – whole organism, C. elegans mechanosensory neurons, N-terminal huntingtin (AID 1599). Particulars: C. elegans polyQ-huntingtin mechanosensory neurons, stronger effect = higher value.
A short description of assay [5]: blockers of cytochrome c efflux from mitochondria – biochemical, purified mitochondria (AID 1603).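 Further: mouse liver mitochondria challenged with calcium chloride; signal normalized to the plate average as 100%.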 Particulars: stronger effect = lower value.
A short description of assay [6]: polyglutamine aggregate formation blockers (AID 1604). The following applies: polyglutamine-induced protein aggregation inhibition assay; stronger effect = higher value; tested at 2.5 µM.

Molecules are shown by their SMILES. Records with an inconclusive call do not appear. For some of these results: Results with a measured potency or affinity are listed apart. Active and inactive are the calls of the source. No stated cut-off is given here; in the data, active means fluorescence slope change above about 50%; inconclusive means mostly about 31% to 49%; inactive means weaker than that.

Chain of ATP-dependent translocase ABCB1 (Homo sapiens) (P08183 whole entry, looked up): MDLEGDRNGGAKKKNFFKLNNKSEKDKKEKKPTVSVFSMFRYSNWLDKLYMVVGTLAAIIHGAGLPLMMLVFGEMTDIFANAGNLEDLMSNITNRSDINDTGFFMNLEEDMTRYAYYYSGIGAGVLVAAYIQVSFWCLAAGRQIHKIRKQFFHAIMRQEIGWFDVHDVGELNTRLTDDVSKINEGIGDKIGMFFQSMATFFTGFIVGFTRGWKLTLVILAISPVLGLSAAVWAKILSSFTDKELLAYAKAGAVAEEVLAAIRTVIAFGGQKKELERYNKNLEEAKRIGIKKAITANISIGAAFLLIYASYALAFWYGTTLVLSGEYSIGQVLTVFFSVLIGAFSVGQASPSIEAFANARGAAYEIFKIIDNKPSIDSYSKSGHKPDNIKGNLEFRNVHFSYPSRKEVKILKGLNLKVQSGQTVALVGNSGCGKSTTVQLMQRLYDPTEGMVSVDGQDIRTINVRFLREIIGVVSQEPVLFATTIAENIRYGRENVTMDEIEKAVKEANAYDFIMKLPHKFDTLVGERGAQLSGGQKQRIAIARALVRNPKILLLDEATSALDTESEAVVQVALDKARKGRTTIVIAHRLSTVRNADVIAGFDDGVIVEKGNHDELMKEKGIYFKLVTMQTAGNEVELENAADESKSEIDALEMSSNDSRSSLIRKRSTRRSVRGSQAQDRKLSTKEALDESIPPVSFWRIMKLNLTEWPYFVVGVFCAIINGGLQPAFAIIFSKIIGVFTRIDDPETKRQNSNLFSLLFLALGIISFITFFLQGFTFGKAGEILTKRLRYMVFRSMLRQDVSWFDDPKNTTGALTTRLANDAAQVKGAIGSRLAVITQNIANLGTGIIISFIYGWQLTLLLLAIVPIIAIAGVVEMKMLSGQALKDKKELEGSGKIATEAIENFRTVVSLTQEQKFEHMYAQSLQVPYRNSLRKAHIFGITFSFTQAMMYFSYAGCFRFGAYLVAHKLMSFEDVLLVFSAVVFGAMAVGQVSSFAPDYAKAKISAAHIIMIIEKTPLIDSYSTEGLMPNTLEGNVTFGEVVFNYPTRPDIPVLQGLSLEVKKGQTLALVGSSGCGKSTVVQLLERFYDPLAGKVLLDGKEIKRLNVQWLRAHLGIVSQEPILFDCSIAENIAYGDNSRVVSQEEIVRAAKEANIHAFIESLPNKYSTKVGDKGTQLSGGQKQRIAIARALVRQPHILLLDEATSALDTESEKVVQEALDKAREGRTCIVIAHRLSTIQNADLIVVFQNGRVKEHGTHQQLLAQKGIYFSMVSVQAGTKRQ

Consider `CC(=O)Nc1ccc(OCC(O)CNC(C)C)cc1` (centres undefined), for which the fluorescence slope change in assay [1] is 57.7% (active). Moreover, in assay [2], the inhibition (as a rule, the drop in the measured response relative to a control, in per cent) turned out to be 19.6%. In assay [3], this molecule yielded a score of 1. The molecule also yielded a rescue above control in assay [4] of 6.87. Besides, the cytochrome c release ratio in assay [5] stood at 0.77. Also, in assay [6], the inhibition of aggregation stood at 66.7%.

As for `Cn1cnc2c1c(=O)[nH]c(=O)n2C`, the inhibition in assay [2] was 30.4%. Besides, the score in assay [3] is 1.43. The rescue above control in assay [4] is -0.5. In assay [5], the cytochrome c release ratio was 0.76. This molecule gave an inhibition of aggregation in assay [6] of 28.1%.

For `CCC(Cc1c(I)cc(I)c(N)c1I)C(=O)O` (centres undefined), the inhibition in assay [2] was -9.96%. Further, the score in assay [3] was -1.24. The molecule further displayed a rescue above control in assay [4] of -0.81. Besides, the cytochrome c release ratio in assay [5] is 1.14. The molecule further returned an inhibition of aggregation in assay [6] of 1.96%.

For `Oc1ccc(Cl)cc1Cc1cc(Cl)ccc1O`, the inhibition in assay [2] was 7.6%. The molecule further gave a score in assay [3] of -0.49. In assay [4], this molecule came in with a rescue above control of 0. Moreover, in assay [5], the cytochrome c release ratio came to 0.36. Further, the inhibition of aggregation in assay [6] stood at 29.6%.

Regarding `Cc1ccc(C(=O)C(C)CN2CCCCC2)cc1` (centres undefined), in assay [2], the inhibition was -24.9%. Also, the score in assay [3] is 0.57. For the same molecule, in assay [4], the rescue above control is -2.41. For the same molecule, in assay [5], the cytochrome c release ratio came out at 0.96. In assay [6], the inhibition of aggregation amounted to 37.2%.

Consider `O=C(O)c1cc(=O)c2ccccc2o1`, for which, in assay [2], the inhibition stood at 6.16%. The molecule further returned a score in assay [3] of 1.58. Besides, in assay [4], the rescue above control was -0.59. In addition, the cytochrome c release ratio in assay [5] came out at 0.94. The molecule further registered an inhibition of aggregation in assay [6] of 87.2%.

For `O=C(O)CCC(=O)c1ccc(-c2ccccc2)cc1`, the fluorescence slope change in assay [1] was 81% (active). Moreover, the inhibition in assay [2] was 1.96%. The score in assay [3] is -0.44. The rescue above control in assay [4] was found to be 4.61. For the same molecule, the cytochrome c release ratio in assay [5] came out at 1. In assay [6], the inhibition of aggregation was found to be 18.2%.

For the molecule `CC(CN(C)C)CN1c2ccccc2CCc2ccccc21` (centres undefined), the fluorescence slope change in assay [1] was 61.2% (active). Also, the inhibition in assay [2] was determined as 11.6%. The molecule also registered a score in assay [3] of 1.5. Further, the rescue above control in assay [4] is -11.6. The cytochrome c release ratio in assay [5] was found to be 0.94. This molecule also yielded an inhibition of aggregation in assay [6] of 23.8%.

`CCCc1ncc(C[n+]2ccccc2C)c(N)n1`: the inhibition in assay [2] is -2.36%. In addition, the score in assay [3] worked out at 1.6. For the same molecule, the rescue above control in assay [4] is -0.43. In assay [5], the cytochrome c release ratio was 0.95. The molecule also displayed an inhibition of aggregation in assay [6] of 84.8%.

For `Cn1c([N+](=O)[O-])cnc1COC(N)=O`, in assay [2], the inhibition was -0.12%. In addition, in assay [3], the score came out at 1.29. For the same molecule, the rescue above control in assay [4] is 8.28. Also, the cytochrome c release ratio in assay [5] turned out to be 0.98. The molecule also displayed an inhibition of aggregation in assay [6] of 44.8%.

In the case of `Cn1c(=O)c2c(ncn2CCO)n(C)c1=O`, the fluorescence slope change in assay [1] was 50.2% (active). Also, the inhibition in assay [2] was -0.98%. Also, the score in assay [3] was determined as 1.29. The rescue above control in assay [4] is -7.41. The cytochrome c release ratio in assay [5] turned out to be 1.08. The inhibition of aggregation in assay [6] worked out at 56.7%.

With `CCC(=O)O[C@H]1[C@H](O[C@@H]2[C@@H](C)[C@H](O[C@H]3C[C@@](C)(OC)[C@@H](O)[C@H](C)O3)[C@@H](C)C(=O)O[C@H](CC)[C@@](C)(O)[C@H](O)[C@@H](C)C(=O)[C@H](C)C[C@@]2(C)O)O[C@H](C)C[C@@H]1N(C)C`, the inhibition in assay [2] was -0.34%. This molecule had a score in assay [3] of -0.96. In addition, the rescue above control in assay [4] is 11.4. Moreover, in assay [5], the cytochrome c release ratio was found to be 1.02. The molecule further returned an inhibition of aggregation in assay [6] of 87.3%.
